High-throughput results (PubChem)
This is a sample that favours compounds with a hit; in the whole collection about 1.3% have one here.
SRC1 inh – human NCOA1 inhibition; HEK293 GAL4-SRC1 luciferase reporter, luminescence; Q15788; inhibition, % at 3.6 µM; 0.12% of 360,000 active;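 active = inhibition above the campaign mean plus 3 SD, with each screening campaign given its own cutoff, cut at about 60% in these data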;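 note: 0% = DMSO treated cells and 100% = gossypol at 36 µM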
Gli-Sufu block – antagonists of Gli-Sufu signaling | Sufu-KO-LIGHT fibroblasts, Gli luciferase reporter luminescence | inhibition, % at 5 µM | 0.74% of 340,000 active | AID 588413;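 active = inhibition above about 55%, limit read from the data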;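 note: 0% = DMSO-treated cells and 100% = wells with medium but no cells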
COUP-TFII inh – NR2F2 (human) inhibition, primary screen. P24468. HEK293T NGFI-A luciferase reporter, luminescence. inhibition, % at 8.6 µM. 0.7% of 370,000 active. AID 686940;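 active = inhibition above a per-plate cutoff, mean inhibition of test wells between control levels plus 3 SD, cut at about 38% in these data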;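 note: cells cotransfected with COUP-TFII expression vector driving the NGFI-A reporter; 0% = median of COUP-TF2 test wells and 100% = reporter-only cells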
LRH-1 inv ag – inverse agonists of human LRH-1 (NR5A2) | O00482 | HEK293T StAR-luciferase reporter, LRH-1 transfected, 24 h | inhibition, % at 3.6 µM | 0.13% of 360,000 active | AID 602396;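 active = inhibition above the mean inhibition of all tested compounds plus 3 SD, cut at about 73% in these data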;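 note: 0% = DMSO wells and 100% = reporter-only cells lacking LRH-1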
SRC3 inh – inhibitors of human steroid receptor coactivator 3 (SRC3). Q9Y6Q9. HEK293 GAL4-SRC3 luciferase reporter, luminescence. inhibition, % at 3.6 µM. 0.17% of 360,000 active;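 active = inhibition above a per-campaign cutoff, the mean of all compounds plus 3 SD, cut at about 60% in these data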;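 note: 0% = DMSO-treated cells and 100% = gossypol-treated cells at 36 µM; higher means less SRC3-driven luciferase light from the GAL4 reporter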
NCOA2 inhibitor – human SRC2 (NCOA2) inhibition; Q15596; HEK293 GAL4-SRC2 luciferase reporter, luminescence; inhibition, % at 9 µM; 0.17% of 370,000 active; AID 651957;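 active = inhibition above the mean inhibition of all tested compounds plus 3 SD, set per campaign, cut at about 52% in these data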;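 note: 0% = DMSO treated cells and 100% = cells given Gossypol at 36 µM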
Gli-Sufu confirm – Gli-SUFU antagonism confirmation, single concentration. shares compounds with Gli-Sufu block. Sufu-KO-LIGHT cells, Gli luciferase reporter, luminescence. inhibition, % at 5 µM. 40% of 2,500 active. AID 602428;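 active = mean inhibition at 5 µM reaching about 45%, limit read from the data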;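 note: plate controls were DMSO-treated cells for no effect and wells lacking cells for full effect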
SufuKO cytotox – counter-screen for Gli-SUFU antagonists: cytotoxicity | 32% of 2,500 active | AID 651994 | cytotoxicity, % at 5 µM | Sufu-KO-LIGHT cells cytotoxicity, ATP luminescence | shares compounds with Gli-Sufu block;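 active = mean cytotoxicity at 5 µM above about 25%, limit read from the data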;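 note: cells exposed to compound overnight for roughly 16 to 18 hours; plate controls were DMSO wells with cells for no effect and medium without cells for full effect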
Wnt3a counter – Wnt3a reporter inhibition counter-screen. shares compounds with Gli-Sufu block. Wnt-LIGHT cells, Wnt3a-driven luciferase reporter, luminescence. inhibition, % at 6.25 µM. 20% of 2,500 active;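 active = mean inhibition above about 25%, limit read from the data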
VP16 Luc counter – counter-screen for COUP-TFII antagonists: inhibitors of VP16. 25% of 2,500 active. inhibition, % at 8.5 µM. AID 687007. shares compounds with COUP-TFII inh. HEK293 Gal4-VP16 luciferase reporter, luminescence; in the data active = inhibition above about 13%
NR2F2 inh conf – COUP-TFII (NR2F2) inhibition, confirmation assay | shares compounds with COUP-TFII inh | HEK293 NGFI-A luciferase reporter, luminescence | inhibition, % at 8.5 µM | 45% of 2,500 active | AID 687008;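 active = mean inhibition over three repeats above a set limit taken from the earlier primary screen, cut at about 38% in these data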;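 note: 100% = cells given the luciferase reporter alone without the COUP-TF2 vector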
Active calls of the source: *.

For Cc1cc(C)nc(N2CCC(C(=O)N(C)CCc3ccccc3)CC2)n1 the results were COUP-TFII inh 12.9 and NCOA2 inhibitor 33.0.
Cc1nn(C(C)C)c(C)c1CN1CCCC(C(=O)c2cccc(OC(C)C)c2)C1 (stereo not drawn) was read as SRC1 inh 12.5, Gli-Sufu block 58.7*, COUP-TFII inh 37.5*, LRH-1 inv ag -4.4, SRC3 inh 9.1, NCOA2 inhibitor 29.0, Gli-Sufu confirm 17.2, SufuKO cytotox 24.1, Wnt3a counter -30.3, VP16 Luc counter 0.6 and NR2F2 inh conf 15.8.
COc1ccccc1CC(=O)NC1CC1 was read as SRC1 inh 1.2, COUP-TFII inh -1.6, LRH-1 inv ag -26.7, SRC3 inh -1.3 and NCOA2 inhibitor 7.8.
Screening C=C1C(=O)[C@]23C[C@H]1CC[C@H]2[C@]1(C)[C@@H](OC(C)=O)CC[C@@](C)(C(=O)OC)[C@H]1C[C@@H]3OC(C)=O returned SRC1 inh -10.0, COUP-TFII inh -1.0, LRH-1 inv ag -6.4, SRC3 inh 17.3 and NCOA2 inhibitor 37.7.
Screening Cc1cc(NC(=O)CS(=O)(=O)c2cn(Cc3ccccc3Cl)c3ccccc23)no1 returned SRC1 inh 15.7, Gli-Sufu block -2.9, COUP-TFII inh 27.6, LRH-1 inv ag 19.8, SRC3 inh -5.4 and NCOA2 inhibitor 10.4.
For O=C(NC1CCCCN(Cc2cccc(Cl)c2)C1=O)c1ccc(F)c(F)c1 (stereo not drawn) the results were COUP-TFII inh -10.2 and NCOA2 inhibitor 6.6.
For COc1ccc(C(=O)NC2CCCc3c2cnn3-c2ccccc2F)cc1OC (stereo not drawn) the results were SRC1 inh -14.7, Gli-Sufu block 55.6*, COUP-TFII inh 49.9*, LRH-1 inv ag 25.4, SRC3 inh 18.9, NCOA2 inhibitor 15.2, Gli-Sufu confirm 23.6, SufuKO cytotox 6.5, Wnt3a counter -6.6, VP16 Luc counter 11.4 and NR2F2 inh conf 49.0*.
Nc1cc(S(=O)(=O)N2CCCCC2)ccc1N1CCOCC1 was read as SRC1 inh 0.1, Gli-Sufu block -2.5, COUP-TFII inh 15.2, LRH-1 inv ag 12.1, SRC3 inh 12.1 and NCOA2 inhibitor 8.8.
`Cc1csc2ncnc(NCCc3ccccn3)c12` gave SRC1 inh 30.5, Gli-Sufu block 67.2*, COUP-TFII inh 67.8*, LRH-1 inv ag 33.6, SRC3 inh 9.4, NCOA2 inhibitor 8.4, Gli-Sufu confirm 57.4*, SufuKO cytotox 28.8*, Wnt3a counter 26.8*, VP16 Luc counter 1.9 and NR2F2 inh conf 48.2*.
For COc1ccc(S(=O)(=O)NC2CC(C)(C)NC(C)(C)C2)cc1C(C)C the results were SRC1 inh 1.2, Gli-Sufu block 51.4, COUP-TFII inh -6.4, LRH-1 inv ag -5.8, SRC3 inh -0.7, NCOA2 inhibitor 15.5, Gli-Sufu confirm 16.5, SufuKO cytotox 11.2 and Wnt3a counter -18.2.
`Cc1nnsc1C(=O)NC1CCCc2c1cnn2-c1ccccc1F` (stereo not drawn) gave SRC1 inh 2.0, Gli-Sufu block 50.6, COUP-TFII inh 44.5*, LRH-1 inv ag 40.8, SRC3 inh -16.3, NCOA2 inhibitor 15.2, Gli-Sufu confirm 45.2*, SufuKO cytotox 7.9, Wnt3a counter 29.4*, VP16 Luc counter -0.4 and NR2F2 inh conf 44.7*.
Screening Cc1ccc(NC(=O)/C=C/c2ccco2)cc1S(=O)(=O)N1CCCCCC1 returned SRC1 inh -9.4, Gli-Sufu block 77.1*, COUP-TFII inh 50.3*, LRH-1 inv ag -14.1, SRC3 inh 22.9, NCOA2 inhibitor 21.1, Gli-Sufu confirm 88.0*, SufuKO cytotox 8.6, Wnt3a counter -23.2, VP16 Luc counter 0.0 and NR2F2 inh conf 30.6.
